A collection of fitness landscapes (doi:10.1016/j.celrep.2020.107928)
Over roughly 81,000 sequences, “one-hybrid fitness for binding NBS DNA” has its median near -0.1; the highest 2% begin near 0.36. For the sample, the highest values were picked, then their nearest neighbours and some sequences at random.

B1: Caulobacter ParB omega fusion; a variant is named by its letters at X, in order, B8GW30 (parent)
chain: MESVVVGEPGMSEGRRGLGRGLSALLGEVDAAPAQAPGEQLGGSREAPIEILQRNPDQPRRTFREEDLEDLSNSIREKGVLQPILVRPSPDTAGEYQIVAGERAWRAAQRAGLKTVPIMVRELDDLAVLEIGIIENVQRADLNVLEEALSYKVLMEKFERTQENIAQTIGKSXSHVANXMRLLXLPDEVQSYLVSGELTAXHARAIAAAADPVALAKQIIEGGLSVRETEALARKAPNLSAGKSKGGRPPRVKDTDTQALESDLSSVLGLDVSIDHRGSTGTLTITYATLEQLDDLCNRLTRGI

Variants of: B1
Assay: one-hybrid fitness for binding NBS DNA (the Noc-binding site; scaled: cognate 1, non-cognate 0); higher = stronger binding
Details: with NBS DNA site
In short: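 Bacterial one-hybrid selection in E. coli USO rpoZ- hisB- pyrF- with a HIS3 reporter carrying the site 19 bp from the promoter, screening Caulobacter ParB libraries with four specificity codons randomised (NNS). Cells grew 48 hours at 37°C on M9-minus-histidine plus 0.1 mM IPTG and 5 mM 3-AT. Plasmids before and after selection were Illumina-sequenced, three replicate libraries pooled, and variants under 10 reads dropped. Fitness is the log change in variant-to-wild-type read ratio, rescaled to cognate 1, non-cognate 0.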

Variant | one-hybrid fitness for binding NBS DNA
FMPK | 0.314
RISS | 0.358
SLQG | ≤ 0.2
DCLR | ≤ 0.2
PTRA | ≤ 0.2
RWVV | ≤ 0.2
QWNR | 0.304
QMMQ | ≤ 0.2
CVMR | ≤ 0.2
TNHL | ≤ 0.2
ESDR | ≤ 0.2
LVTW | ≤ 0.2
PNSF | ≤ 0.2
LPGR | ≤ 0.2
QLIH | ≤ 0.2
RRDM | ≤ 0.2
RRKG | 0.461
RRNM | 0.428
RCKG | ≤ 0.2
RCNM | ≤ 0.2
RRVG | 0.298
YVLT | ≤ 0.2
LIAF | ≤ 0.2

Variant | one-hybrid fitness for binding NBS DNA
KLGG | ≤ 0.2
ELRQ | ≤ 0.2
RSSE | ≤ 0.2
GPWL | ≤ 0.2
QCGA | 0.364
QHGA | 0.208
QRGA | 0.653
QLGA | ≤ 0.2
QAGA | 0.221
QSGA | 0.291
PSYL | ≤ 0.2
ACER | ≤ 0.2
PNTQ | ≤ 0.2
RLFR | 0.247
RAAN | ≤ 0.2
RIFR | 0.243
RHAR | 0.427
RLAR | 0.42
RIAN | ≤ 0.2
RAAR | 0.385
RLAN | ≤ 0.2
RIAR | 0.384
RAFR | 0.27

Variant | one-hybrid fitness for binding NBS DNA
RHAD | ≤ 0.2
RHFR | 0.206
RMFS | 0.221
FGDR | ≤ 0.2
GIAC | ≤ 0.2
MKIR | ≤ 0.2
FHKW | ≤ 0.2
PVKH | ≤ 0.2
TANL | ≤ 0.2
VPPG | ≤ 0.2
KWAS | ≤ 0.2
RCAR | 0.529
RSFR | 0.28
RSAR | 0.438
RFAR | 0.242
RPAR | ≤ 0.2
RSAH | ≤ 0.2
PHEL | ≤ 0.2
IQNS | ≤ 0.2
WRET | ≤ 0.2
AVER | ≤ 0.2
TMML | ≤ 0.2
YKYR | ≤ 0.2

Variant | one-hybrid fitness for binding NBS DNA
YKDS | 0.297
YKYT | ≤ 0.2
YKDT | 0.385
YKDR | 0.512
YKNT | ≤ 0.2
YKNR | ≤ 0.2
YKDN | ≤ 0.2
YKDH | 0.692
PGCP | ≤ 0.2
ARAS | ≤ 0.2
RMPC | ≤ 0.2
IYSS | ≤ 0.2
KREW | ≤ 0.2
VDGI | ≤ 0.2
QVNY | ≤ 0.2
CDAR | ≤ 0.2
CPEM | ≤ 0.2
GLTI | ≤ 0.2
PMWG | ≤ 0.2
RAKN | ≤ 0.2
RMVT | 0.296
RAVT | 0.237
RSVT | 0.238

Variant | one-hybrid fitness for binding NBS DNA
NFKT | ≤ 0.2
RMKM | 0.216
RAKT | 0.623
RSKP | ≤ 0.2
RFKT | 0.512
RFVT | ≤ 0.2
RSKT | 0.618
RMKT | 0.606
PIPI | ≤ 0.2
SQAS | ≤ 0.2
ERWR | ≤ 0.2
DMMR | ≤ 0.2
DFLL | ≤ 0.2
AIKF | ≤ 0.2
LHHN | ≤ 0.2
WGHS | ≤ 0.2
RCSQ | ≤ 0.2
RHVT | ≤ 0.2
RIVT | 0.243
RHKD | ≤ 0.2
RIKT | 0.623
RIKN | ≤ 0.2
REKT | ≤ 0.2

Variant | one-hybrid fitness for binding NBS DNA
RHKT | 0.578
RCKT | 0.653
RPKT | ≤ 0.2
HNER | ≤ 0.2
YSVR | ≤ 0.2
NNAI | ≤ 0.2
ECLL | ≤ 0.2
LKEG | ≤ 0.2
QAFT | 0.326
QIAT | 0.28
QCAT | 0.533
QSAN | ≤ 0.2
QPAT | ≤ 0.2
QLFT | 0.289
QAAH | ≤ 0.2
QSAP | ≤ 0.2
QLAH | ≤ 0.2
QAAT | 0.401
QSAT | 0.395
QLAT | 0.396
DLIW | ≤ 0.2
GYPG | ≤ 0.2
MTVA | ≤ 0.2

Variant | one-hybrid fitness for binding NBS DNA
ELQY | ≤ 0.2
NMPC | ≤ 0.2
YMLA | ≤ 0.2
PNNH | ≤ 0.2
STTR | ≤ 0.2
GQTC | ≤ 0.2
PTRL | ≤ 0.2
ITAS | ≤ 0.2
QHFT | 0.312
QHAD | ≤ 0.2
QHAT | 0.41
IDNR | 0.348
HTGM | ≤ 0.2
DSKV | ≤ 0.2
QCFS | 0.397
QSAS | 0.356
QPAS | ≤ 0.2
QRAE | 0.332
QRAH | 0.583
QRAD | 0.25
QCAS | 0.451
QRAP | 0.264
QRAF | 0.302

Variant | one-hybrid fitness for binding NBS DNA
QRAS | 0.684
QSFS | 0.256
QPFS | ≤ 0.2
LCKS | ≤ 0.2
STRH | ≤ 0.2
SLSS | ≤ 0.2
AMPP | ≤ 0.2
HDRS | ≤ 0.2
NECS | ≤ 0.2
AAGK | ≤ 0.2
QPEY | ≤ 0.2
QRAC | 0.391
QRFC | 0.289
QCAM | ≤ 0.2
QRFM | 0.22
QRFD | ≤ 0.2
QRFS | 0.597
QRFP | 0.201
QRAQ | 0.412
QCAQ | ≤ 0.2
QRFQ | 0.226
QCAC | ≤ 0.2
QRAM | 0.404

Variant | one-hybrid fitness for binding NBS DNA
QSIQ | ≤ 0.2
KPVS | ≤ 0.2
YYMR | ≤ 0.2
RFQM | ≤ 0.2
GDHK | ≤ 0.2
LAMD | ≤ 0.2
SSIR | ≤ 0.2
QRAN | 0.39
QCAN | ≤ 0.2
QRFN | 0.353
RKKD | ≤ 0.2
RKVN | ≤ 0.2
RKKP | ≤ 0.2
RKKY | 0.38
RKDY | ≤ 0.2
RCKY | 0.318
RKVD | ≤ 0.2
RKKS | 0.653
RKYY | ≤ 0.2
RKRY | 0.366
RKVY | ≤ 0.2
RKVS | 0.426
